According to PubChem BioAssay (NCI):
Compounds without any hit were thinned out: in the full panel of roughly 83,000, 20% have a hit.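 Percent growth is the endpoint: 0 to 100 indicates growth inhibition (40 means 60% inhibition), 0 means no net growth, and negative values indicate cell death.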 Active and inactive are the calls of the source. Rule for the calls: active = growth percent below 10; inactive = the rest.

Assays:
Experiment in all cases: NCI-60 one-dose screen, 48 h (100 = growth as untreated, 0 = no growth, -100 = all killed)
Settings in all cases: 10 µM unless noted
RPMI-8226 leukemia = test system: RPMI-8226 leukemia
OVCAR-8 ovarian = test system: OVCAR-8 ovarian
OVCAR-5 ovarian = test system: OVCAR-5 ovarian
OVCAR-4 ovarian = test system: OVCAR-4 ovarian
SK-OV-3 ovarian = test system: SK-OV-3 ovarian
IGROV1 ovarian = test system: IGROV1 ovarian
OVCAR-3 ovarian = test system: OVCAR-3 ovarian
HS 578T breast = test system: HS 578T breast
NCI/ADR-RES ovarian = test system: NCI/ADR-RES ovarian
T-47D breast = test system: T-47D breast
BT-549 breast = test system: BT-549 breast
MDA-MB-435 melanoma = test system: MDA-MB-435 melanoma
SW-620 colon = test system: SW-620 colon
MCF7 breast = test system: MCF7 breast
HCT-116 colon = test system: HCT-116 colon
HCC-2998 colon = test system: HCC-2998 colon
KM12 colon = test system: KM12 colon

Measured: growth

O=C(CCCCCCCCC(=O)Nc1cccc(C2=NCCN2)c1)Nc1cccc(C2=NCCN2)c1
inactive: RPMI-8226 leukemia 78.6% | OVCAR-8 ovarian 107% | OVCAR-5 ovarian 109% | OVCAR-4 ovarian 102% | SK-OV-3 ovarian 113% | IGROV1 ovarian 104% | OVCAR-3 ovarian 112% | HS 578T breast 113% | NCI/ADR-RES ovarian 104% | T-47D breast 81% | BT-549 breast 92.2% | MDA-MB-435 melanoma 99.2% | SW-620 colon 97.1% | MCF7 breast 49.9% | HCT-116 colon 98.3% | HCC-2998 colon 95.7% | KM12 colon 95.5%

COc1cc2c(cc1OCCCOc1cc3c(cc1OC)C(=O)N1CC(F)(F)C[C@H]1C=N3)N=C[C@@H]1CC(F)(F)CN1C2=O
active: RPMI-8226 leukemia -30.7% | IGROV1 ovarian 0.757% | HS 578T breast -8.37% | BT-549 breast -38.5% | MDA-MB-435 melanoma -11.8% | SW-620 colon 1.84% | HCT-116 colon 4.77% | HCC-2998 colon -7.61% | KM12 colon -18.5%
inactive: OVCAR-8 ovarian 17.8% | OVCAR-5 ovarian 14.2% | OVCAR-4 ovarian 35.2% | SK-OV-3 ovarian 46.2% | OVCAR-3 ovarian 22.8% | NCI/ADR-RES ovarian 76.9% | T-47D breast 27.7% | MCF7 breast 13.8%

O=C(/C(=C/c1ccc([N+](=O)[O-])cc1)SCc1ccc(F)cc1)c1ccc(Cl)cc1
active: RPMI-8226 leukemia -16% | SW-620 colon 1.44% | MCF7 breast -21.8% | HCT-116 colon 0.116%
inactive: OVCAR-8 ovarian 66.2% | OVCAR-5 ovarian 95% | OVCAR-4 ovarian 57.8% | SK-OV-3 ovarian 74.8% | IGROV1 ovarian 53.8% | OVCAR-3 ovarian 70.5% | HS 578T breast 27.1% | NCI/ADR-RES ovarian 53% | T-47D breast 49.3% | BT-549 breast 84.9% | MDA-MB-435 melanoma 43.9% | HCC-2998 colon 84.3% | KM12 colon 19.5%

N#CC1(C#N)C2=C(CCCC2)NC(c2c(F)cccc2Cl)C1(C#N)C#N (centres undefined)
inactive: RPMI-8226 leukemia 43.4% | OVCAR-8 ovarian 86.9% | OVCAR-5 ovarian 87.7% | OVCAR-4 ovarian 66.9% | SK-OV-3 ovarian 79.7% | IGROV1 ovarian 83.3% | OVCAR-3 ovarian 20.3% | HS 578T breast 43.4% | NCI/ADR-RES ovarian 76.6% | T-47D breast 79.7% | BT-549 breast 60.4% | MDA-MB-435 melanoma 18% | SW-620 colon 48.8% | MCF7 breast 21.1% | HCT-116 colon 52.7% | HCC-2998 colon 97.6% | KM12 colon 73.3%

Cc1cc(C)nc(NS(=O)(=O)c2ccc(Nc3ccc4c5c(n(CCCN(C)C)c(=O)c4c3)-c3ccccc3C5=O)cc2)n1
inactive: RPMI-8226 leukemia 85.4% | OVCAR-8 ovarian 74.4% | OVCAR-5 ovarian 111% | OVCAR-4 ovarian 107% | SK-OV-3 ovarian 96.1% | IGROV1 ovarian 74.2% | OVCAR-3 ovarian 83.7% | HS 578T breast 93.2% | NCI/ADR-RES ovarian 98.6% | T-47D breast 102% | BT-549 breast 91.8% | MDA-MB-435 melanoma 98.8% | SW-620 colon 54.2% | MCF7 breast 30.6% | HCT-116 colon 56.4% | KM12 colon 71.6%

COc1cc(NC(=O)c2cc(O)c(C/C=C(\C)CCC=C(C)C)c(O)c2)cc2c1O[C@]1(C)CC[C@@H](O)C(C)(C)[C@H]1C2
active: RPMI-8226 leukemia -30% | OVCAR-3 ovarian -12.1% | BT-549 breast 0.27% | SW-620 colon 9.02% | MCF7 breast 8.42% | KM12 colon 7.44%
inactive: OVCAR-8 ovarian 23.5% | OVCAR-5 ovarian 44.9% | OVCAR-4 ovarian 29.6% | SK-OV-3 ovarian 26.9% | IGROV1 ovarian 20% | HS 578T breast 18.4% | NCI/ADR-RES ovarian 65% | T-47D breast 18% | MDA-MB-435 melanoma 10.2% | HCT-116 colon 10.8% | HCC-2998 colon 16.4%

[2H]c1cc2c(c([2H])c1F)/C(=C/c1[nH]c(C)c(C(=O)NCCN(CC)CC)c1C)C(=O)N2
inactive: RPMI-8226 leukemia 30.2% | OVCAR-8 ovarian 63.1% | OVCAR-5 ovarian 28.7% | OVCAR-4 ovarian 40.6% | SK-OV-3 ovarian 14.5% | IGROV1 ovarian 30.4% | OVCAR-3 ovarian 73.3% | HS 578T breast 44.9% | NCI/ADR-RES ovarian 65.7% | T-47D breast 68.7% | BT-549 breast 67.6% | MDA-MB-435 melanoma 34% | SW-620 colon 25.7% | MCF7 breast 38.5% | HCT-116 colon 34.1% | HCC-2998 colon 69.7%
active: KM12 colon 1.85%

C#CCN1C(=O)c2ccccc2N(CC#C)C12CCN(Cc1cn(CC(=O)Nc3ccccc3C(N)=O)nn1)CC2
inactive: RPMI-8226 leukemia 82.2% | OVCAR-8 ovarian 100% | OVCAR-5 ovarian 89.2% | OVCAR-4 ovarian 89% | SK-OV-3 ovarian 106% | IGROV1 ovarian 82.4% | OVCAR-3 ovarian 84.4% | HS 578T breast 91.8% | NCI/ADR-RES ovarian 80.5% | T-47D breast 77% | BT-549 breast 72.4% | MDA-MB-435 melanoma 91.9% | SW-620 colon 94% | MCF7 breast 83.8% | HCT-116 colon 74.4% | KM12 colon 88.8%
